TDP1 cell CPT – growth inhibition of DT40 Tdp1-/-;hTDP1 cells with camptothecin (screen for TDP1 inhibitors); chicken DT40 Tdp1-/-;hTDP1 cells + 20 nM CPT, ATP luminescence, 48 h; AID 686979; 420,000 tested, 12% active; Potency, µM (highest dose often 46.2 µM), for the others: at the top dose activity change, negative = growth inhibition, hits mostly inhibitors; note: potency is the fitted concentration of half-maximal effect; nearly all actives have a fitted effect of over 55% in size
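Chicken DT40 Tdp1-/- cells complemented with human TDP1, 400 cells/well, exposed to compounds plus 20 nM camptothecin for at least 48 h at 37 C; viability read as ATP content by CellTiter-Glo luminescence.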
HT1080 IDH1KD tx – kills HT-1080 cells with IDH1 knockdown; HT-1080 IDH1 knockdown viability, ATP luminescence, 48 h; Potency, µM (highest dose often 46.1 µM), without a hit: at the top dose activity, negative = toxicity, usual class: cytotoxic; 360,000 tested, 2% active; AID 686971;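 note: potency is the fitted concentration of half-maximal effect; 0% = DMSO wells and -100% = cell-free medium wells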
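% activity derives from luminescence (CellTiter-Glo), normalised to DMSO and no-cell wells. HT-1080-IDH1KD cells, 750/well, had 48 h compound exposure at 37 °C.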
IL-1B inflam inh – inflammasome signaling inhibition, IL-1 beta readout; AID 743279; activity change, % at 57.5 µM; 360,000 tested, 4.7% active; THP-1 LPS/ATP IL-1B secretion, AlphaLISA, 16 h; stronger effect = lower value; in the data active = activity change below about -50%; inconclusive = mostly about -30% to -49%
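THP-1 cells pretreated 1 hr with compounds (up to 57.5 uM final), then stimulated with LPS (250 ng/mL final) plus ATP (1.25 mM final); secreted IL-1B measured by AlphaLISA after 16 hr, decreased signal indicating inhibition.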
ELG1 repair inh – inhibitors of ELG1-dependent DNA repair in HEK293T cells; HEK293T ELG1-luciferase reporter, luminescence, 16 h; DNA damage induced by 5-fluorouridine; Potency, µM (top dose mostly 46.1 µM), for inactives: top-dose activity change, negative = inhibition, usual class: inhibitors; 330,000 tested, 2.3% active; AID 504467; note: potency is the fitted concentration of half-maximal effect; nearly all actives have a fitted effect of over 55% in size
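5-Fluorouridine DNA damage + compound/DMSO, 2,000 cells/well, 16 h, 37 °C/5% CO2. ONE-Glo, 30 min RT, luminescence. Readout = decrease in reporter signal.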
HT1080NT lethal – kills 2HG-producing HT-1080-NT fibrosarcoma cells; HT-1080-NT fibrosarcoma viability, CellTiter-Glo ATP luminescence, 48 h; Potency, µM (doses to about 46.1 µM), without a hit: at the top dose activity, negative = less viability, hits mostly cytotoxic; 360,000 tested, 1.6% active;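 note: NT is the 2HG producing partner of a matched IDH1 knockdown line; potency is the fitted concentration of half-maximal effect; 0% = DMSO-treated cells and -100% = media-only wells without cells; nearly all actives have a fitted effect of over 55% in size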
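Fibrosarcoma NT cells, 750 per well in 5% FBS RPMI, were exposed to compound for 48 hours. Viability: CellTiter-Glo luminescence.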
TDP1 cell noCPT – qHTS for Inhibitors of human tyrosyl-DNA phosphodiesterase 1 (TDP1): qHTS in cells in absence of CPT; DT40 Tdp1-/- hTDP1 cells, no CPT, ATP luminescence, 48 h; 420,000 tested, 15% active; Potency, µM (doses to about 46.2 µM), without a hit: at the top dose activity change, negative = growth inhibition, hits mostly inhibitors; note: potency is the fitted concentration of half-maximal effect; nearly all actives have a fitted effect of over 55% in size
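Readout: luminescence from CellTiter-Glo after 30 min in the dark at RT. Cells: DT40 Tdp1-/- with stable hTDP1, 400/well. Exposure: compounds alone, ≥48 hr, 37 °C.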
* = called active by the depositor; ? = inconclusive; . = no result shown. An excerpt weighted towards active compounds, which were near 19% of everything screened. Unless noted, calls come from the whole dose curve; as a rule, active = well fitted curve in the direction sought with a large enough effect; inconclusive = small, poorly fitted or top-dose-only effect, or another doubt; inactive = no such curve, though single readings can be large; an effect the other way counts as inactive or inconclusive. Unless noted, % is set by controls: 0 for no effect and ±100 for the full control effect.

SMILES	TDP1 cell CPT	HT1080 IDH1KD tx	IL-1B inflam inh	ELG1 repair inh	HT1080NT lethal	TDP1 cell noCPT
O=C(NCc1ccc(Cl)c(Cl)c1)C1CCCC1	-1.2%	1.7%	.	.	7.8%	-22.8%
COc1ccc(-c2cc3ccccc3s2)cc1[C@H]1[C@H]2C=CC[C@@H](C)[C@@H]2C(=O)N1Cc1ccccc1	?	-1.8%	16.9	?	0.3%	18.4µM*
CCOC(=O)C1=C(NC(=S)NC(=O)c2ccccc2)c2ccccc2CC1C(C)C (centres undefined)	?	?	-18.8	-1.6%	?	23.1µM*
CC(C(=O)N1CCN(c2ccccc2)CC1)c1ccc([N+](=O)[O-])cc1 (centres undefined)	-24.6%	-0.7%	-13.0	1.5%	-1.1%	-29.6%
N#CC[C@H](Cc1ccccc1)N1CC[C@@H](NC(=O)OCc2ccccc2)CCC1=O	?	0.0%	15.2	7.4%	-2.4%	?
NC(=O)CN1C(=O)C2C3c4ccccc4C(c4ccccc43)C2C1=O (centres undefined)	-6.3%	-5.0%	21.1	-3.5%	-3.4%	-29.2%
COc1cccc(/C=C(\C#N)c2nc3ccc(C)cc3[nH]2)c1OCC(=O)O	-15.4%	0.6%	6.8	2.2%	4.8%	6.1%
CC(=S)/C=C1\Sc2ccccc2N1C	14.6µM*	?	-60.6*	?	?	23.1µM*
CC(=O)Nc1ccc(-c2ccnc3c2CC(C(=O)Nc2ccc(Cl)c(C(F)(F)F)c2)O3)cc1 (centres undefined)	20.6µM*	?	?	.	?	?
COC(=O)C1C(C(=O)OC)C1(c1ccccc1)c1ccccc1 (centres undefined)	-8.9%	-7.3%	-6.2	-1.7%	0.6%	-22.0%
CCOc1ccc(C(=O)NC(=S)Nc2ccc(N3CCC(C)CC3)cc2)cc1[N+](=O)[O-]	?	-8.0%	-6.6	?	0.5%	11.6µM*
CN(C)c1ncc2nc(-c3ccc(Cl)cc3)c(=O)n(C[C@H]3CCCO3)c2n1	8.6%	.	.	.	.	16.3%
c1ccc(-c2nc3nc4ccccc4nc3n2Cc2ccco2)cc1	?	0.6%	-6.7	0.0%	-3.4%	22.4µM*
Cc1ccc(CNc2oc(-c3ccco3)nc2C#N)cc1	17.8%	-0.3%	9.7	-4.5%	2.5%	?
COc1ccc(Cl)cc1C(=O)Nc1sc2c(c1C(=O)OC(C)C)CCCC2	-11.4%	.	.	.	.	-7.9%
CN1CCN(C(=O)/C=C/c2ccc([N+](=O)[O-])o2)CC1	9.2µM*	20.6µM*	-57.8*	-0.1%	?	14.6µM*
CCN(CC)CCOC(=O)c1ccc(NC(=O)c2cc3cc(OC)ccc3oc2=O)cc1	0.0411µM*	.	.	.	.	0.0058µM*
CC(C)(C)C(=O)CSc1n[nH]c(-c2ccccc2)n1	-24.7%	.	.	.	.	?
COc1ccccc1-c1cccc([C@@H]2C[C@H]3[C@H](CON3C)CN2C(=O)CCc2ccccc2)c1	18.4µM*	-3.4%	-25.6	.	0.4%	?
C/C=C/COC(=O)C1=C(C)NC(=O)NC1c1ccc2c(c1)OCO2 (centres undefined)	-20.3%	-8.9%	-23.7	-13.2%	-16.0%	-7.9%
CC1=C(C(=O)Nc2cccnc2)C(c2ccccc2)n2nc(SCc3ccccc3)nc2N1 (centres undefined)	-24.3%	.	.	.	.	-22.9%
O=C1NC[C@H](Cc2ccccc2)N(C[C@@H]2CCCN2C[C@H](Cc2ccc(O)cc2)N2C[C@H](Cc3ccc(O)cc3)N(CCc3ccccc3)C(=O)C2=O)C1=O	3.2%	7.2%	-19.6	.	-3.7%	-5.2%
COc1ccc(OCc2cc(/C=N\NC(=O)c3ccccc3)ccc2OC)cc1	4.61µM*	9.2µM*	42.4	?	6.51µM*	5.17µM*
COc1ncc2nc(-c3cn(C)c4ccccc34)c(=O)n(-c3ccccc3)c2n1	-1.1%	.	.	.	.	-27.8%
O=C(c1cc(-c2cccc(Cl)c2)on1)N1CCCCC1	-20.1%	.	.	.	.	-14.4%
SMILES	TDP1 cell CPT	HT1080 IDH1KD tx	IL-1B inflam inh	ELG1 repair inh	HT1080NT lethal	TDP1 cell noCPT
COc1ccc(CNC(=O)CC2C[C@H](C(=O)N3CCOCC3)[C@@]3(CCC4CCCC4)c4[nH]c5ccccc5c4CCN3C2=O)cc1OC (some centres undefined)	?	1.2%	-26.9	-15.0%	0.1%	23.1µM*
CCOc1ccc(N(CC(=O)Nc2ccc(OC)cc2)C2=NC3CS(=O)(=O)CC3S2)cc1 (centres undefined)	1.8%	-9.0%	-58.4*	-1.6%	-14.3%	-22.8%
Fc1ccc(Nc2nc(NCc3ccccc3)nc3ccsc23)cc1	8.2µM*	-24.9%	?	.	20.6µM*	9.2µM*
CCOC(=O)c1c(C)c(C(=O)NCc2cccnc2)c(C)n1CC	0.3%	-6.4%	6.6	-11.2%	6.3%	-10.4%
Cc1ccc(N/N=C(\Cc2nc3ccccc3[nH]2)c2ccccc2)cc1	0.82µM*	0.92µM*	0.1	?	1.3µM*	0.651µM*
Cc1cccc(Cl)c1NC(=S)N1CCN(c2ccc([N+](=O)[O-])cn2)CC1	?	-1.3%	-17.6	-1.3%	-0.7%	25.9µM*
CC(=O)c1ccccc1Oc1ncnc(N)c1[N+](=O)[O-]	-12.3%	0.2%	-4.0	5.2%	8.6%	16.2%
COc1ccc(/C=N/NC(C)(C)C)c(OC)c1	?	21.7%	-12.4	15.2%	23.1%	-22.0%
CCC1CN(C(=O)Nc2ccc(C(=O)O)cc2)c2cc(Cl)ccc2O1 (centres undefined)	-26.6%	.	.	.	.	-29.4%
CCOC(=O)c1c(C)[nH]c(C2=NNC(=NC3CC3)SC2)c1C	?	-10.7%	-50.4*	?	-1.8%	?
CCOc1ccc(N(CC(=O)NCCc2ccc(C)cc2)S(=O)(=O)c2c(C)noc2C)cc1	23.1µM*	-10.7%	?	-1.7%	-10.2%	?
CCCS(=O)(=O)c1c(S(=O)(=O)CCC)c2c(C)cccn2c1C(=O)N/N=C/c1cc(O)cc(O)c1	0.82µM*	7.31µM*	81.1	-15.0%	?	14.6µM*
CCc1nc2ccc(C(=O)Nc3cc(-c4ccccc4)ccc3OC)cn2c1N(C)Cc1ccc(OC)cc1	7.31µM*	-17.2%	?	.	-18.3%	8.2µM*
O=C(c1ccc(Cl)cc1)N1CCC(c2nc3ccccc3o2)CC1	?	.	.	.	.	14.6µM*
COc1cc(C(=O)Nc2ccc(Cl)c(C(F)(F)F)c2)cc(OC)c1OC	14.6µM*	-17.2%	-83.9*	5.17µM*	?	23.1µM*
CC1CC(C)CN(S(=O)(=O)c2cc3c4c(c2)CCC(=O)N4CCC3)C1 (centres undefined)	?	-1.1%	-4.8	-10.2%	1.2%	18.4µM*
CN1CCN(CCCC(=O)c2ccc(F)cc2)CC1	-3.3%	-15.7%	-8.0	17.2%	-1.7%	16.6%
CCCCOc1cccc(C(=O)Nc2ccccc2N2CCCC2)c1	-16.2%	-2.8%	-17.3	-10.6%	-2.1%	?

High-throughput results: PubChem, National Center for Advancing Translational Sciences (NCATS)
